Where “and” joins values, the source holds several entries; their conditions need not be identical. Equal values may be shown once. Results filed as inconclusive are left out. Where a call stands in place of a potency, no number is given. Calls of active or inactive are those of the source. Calls come from the whole dose curve; as a rule, active = well fitted curve in the direction sought with a large enough effect; inconclusive = small, poorly fitted or top-dose-only effect, or another doubt; inactive = no such curve, though single readings can be large; an effect the other way counts as inactive or inconclusive.
What follows are compounds tested against Furin (Homo sapiens) (UniProt P09958) (assay: Furin counterscreen qHTS for Zika virus inhibitors (AID 1347149)). Conditions: furin enzymatic counterscreen, fluorogenic substrate; series mostly up to 114 µM.
Chain of Furin (Homo sapiens) (P09958 whole entry, looked up): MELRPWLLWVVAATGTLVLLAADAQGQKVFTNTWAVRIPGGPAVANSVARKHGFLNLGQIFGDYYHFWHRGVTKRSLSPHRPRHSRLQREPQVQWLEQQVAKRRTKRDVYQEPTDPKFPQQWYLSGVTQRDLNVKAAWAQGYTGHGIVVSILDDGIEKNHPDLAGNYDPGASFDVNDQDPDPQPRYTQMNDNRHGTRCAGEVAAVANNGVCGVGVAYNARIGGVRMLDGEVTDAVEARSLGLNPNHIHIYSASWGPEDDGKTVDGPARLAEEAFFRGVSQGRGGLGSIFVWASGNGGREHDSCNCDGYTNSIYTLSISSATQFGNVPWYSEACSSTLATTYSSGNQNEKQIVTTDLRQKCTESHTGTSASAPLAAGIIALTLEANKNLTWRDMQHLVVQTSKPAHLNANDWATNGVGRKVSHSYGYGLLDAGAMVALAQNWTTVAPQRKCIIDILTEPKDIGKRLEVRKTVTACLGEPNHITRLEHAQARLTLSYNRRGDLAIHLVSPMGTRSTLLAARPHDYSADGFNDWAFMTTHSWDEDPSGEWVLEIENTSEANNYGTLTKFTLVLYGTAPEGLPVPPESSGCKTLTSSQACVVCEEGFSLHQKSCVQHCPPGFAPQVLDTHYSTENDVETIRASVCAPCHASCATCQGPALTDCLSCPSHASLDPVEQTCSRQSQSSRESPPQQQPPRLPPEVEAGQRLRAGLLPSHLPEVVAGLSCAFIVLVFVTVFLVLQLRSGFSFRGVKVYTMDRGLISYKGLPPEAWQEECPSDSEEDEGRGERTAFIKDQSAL
Summary of the method: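 Fluorogenic cleavage of BOC-RVRR-AMC (2 microM final, Km ~15 µM) was monitored (ex 340, em 450 nm) at 37C after 15 min RT preincubation of 5 nM furin with compounds in HEPES pH 7.0 buffer with CaCl2 and Triton X-100. Percent inhibition was fitted to a 4-parameter Hill curve.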
In the case of CCOC(=O)C1=C(C)NC2=C(C(=O)CC(C)(C)C2)C1c1ccc(-c2ccccc2)cc1 (stereo not given), the Potency is reported as 19.2 µM (active). With Cc1cc(CN2CCN(c3c(Br)cnc4nc(-c5ccc(N6CCN(C)CC6)cc5)[nH]c34)CC2)no1 the Potency was 24.1 µM (active). In the case of O=C(O)C1(Cc2cccc(Nc3nccs3)n2)CCC(Oc2cccc(Cl)c2F)CC1 (stereo not given), the Potency is reported as “inactive”. For O=c1c2ccccc2nc2n1CCc1c-2[nH]c2ccccc12, the Potency was 42.9 µM (active). For CN1CCC(CNc2ccc3ncc(-c4cccc(OC(F)(F)F)c4)n3n2)CC1, the Potency was 21.5 µM (active). For N#Cc1c(O)c2c(-c3ccc(-c4ccccc4O)cc3)csc2[nH]c1=O, the Potency was “inactive”. With CCN(CC)CCCCNc1ncc2cc(-c3cc(OC)cc(OC)c3)c(NC(=O)NC(C)(C)C)nc2n1 the Potency was 24.1 µM (active). CC(C)c1ccccc1Cc1cc(C(=O)Nc2ccc(S(=O)(=O)c3ccccc3C(C)(C)C)cc2)c(O)c(O)c1O was tested, and the Potency was “inactive”.

These compounds were tested on Zika virus NS2B-NS3 protease (linked construct) (assay: Confirmatory screen NINDS AMC qHTS for Zika virus inhibitors (AID 1347152)). Conditions: Purified linked NS2B-NS3, AMC substrate fluorescence; series mostly up to 110 µM.
Summary of the method: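 Linked NS2B-NS3 protease, 1 nM, in 10 mM Tris-HCl pH 8.0, 0.01% Tween 20; compounds preincubated 15 min at room temperature. Nle-KRR-AMC 10 microM (Km 18.3 µM); 15-min fluorescence change (340/450 nm) fitted to 4-parameter Hill.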
With COc1cc(C(=O)NS(=O)(=O)c2ccccc2C)ccc1Cc1cn(C)c2ccc(NC(=O)OC3CCCC3)cc12 the Potency was 9.61 µM (active). CCOC(=O)C1=C(C)NC2=C(C(=O)CC(C)(C)C2)C1c1ccc(-c2ccccc2)cc1 (stereo not given) was tested, and the Potency was 17.1 µM (active). Cc1cc(CN2CCN(c3c(Br)cnc4nc(-c5ccc(N6CCN(C)CC6)cc5)[nH]c34)CC2)no1 was tested, and the Potency was 34.1 µM (active). O=c1c2ccccc2nc2n1CCc1c-2[nH]c2ccccc12 was tested, and the Potency was 24.1 µM (active). In the case of CN1CCC(CNc2ccc3ncc(-c4cccc(OC(F)(F)F)c4)n3n2)CC1, the Potency is reported as 27.1 µM (active). N#Cc1c(O)c2c(-c3ccc(-c4ccccc4O)cc3)csc2[nH]c1=O was tested, and the Potency was 4.82 µM (active) and 8.79 µM (active). CC(C)c1ccccc1Cc1cc(C(=O)Nc2ccc(S(=O)(=O)c3ccccc3C(C)(C)C)cc2)c(O)c(O)c1O was tested, and the Potency was “inactive”.

Each compound was assayed on Zika virus NS2B-NS3 protease (assay: Primary screen GU AMC qHTS for Zika virus inhibitors (AID 1347154)). Conditions: Zika NS2B-NS3 unlinked protease, AMC fluorogenic substrate; series mostly up to 54.1 µM.
Summary of the method: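 Unlinked Zika NS2B hydrophilic domain/NS3 protease domain noncovalent complex (25 nM final) in 10 mM Tris-HCl pH 8.0, 0.01% Tween 20, with AMC peptide substrate. Fluorescence (ex 340, em 450 nm) change over 15 min, room temperature; percent inhibition fitted to 4-parameter Hill equation.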
For O=C(O)CO.[NH2-].[NH2-].[Pt+2], the Potency was “inactive”. With Cc1nc2ccc(CN(C)c3ccc(C(=O)N[C@@H](CCC(=O)O)C(=O)O)s3)cc2c(=O)[nH]1 the Potency was “inactive”. In the case of O=C(NCCS(=O)(=O)c1ccc(C(F)(F)F)cn1)c1ccc(Cl)cc1, the Potency is reported as “inactive”. CNC(=O)c1ccc(-c2cnc3ncc(Cc4ccc5ncccc5c4)n3n2)cc1F was tested, and the Potency was “inactive”. Cc1cc(Nc2cc(CN3CCOCC3)c3nc(C)c(Cc4ccc(Cl)cc4F)n3n2)n[nH]1 was tested, and the Potency was “inactive”. COc1cc(C(=O)NS(=O)(=O)c2ccccc2C)ccc1Cc1cn(C)c2ccc(NC(=O)OC3CCCC3)cc12 was tested, and the Potency was 12.6 µM (active). CCOC(=O)C1=C(C)NC2=C(C(=O)CC(C)(C)C2)C1c1ccc(-c2ccccc2)cc1 (stereo not given) was tested, and the Potency was 17.1 µM (active). With CC(O)C1C(=O)N2C(C(=O)O)=C(SC3CNC(C(=O)N(C)C)C3)C(C)C12 (stereo not given) the Potency was “inactive”. For Cc1cc(CN2CCN(c3c(Br)cnc4nc(-c5ccc(N6CCN(C)CC6)cc5)[nH]c34)CC2)no1, the Potency was 24.1 µM (active). In the case of Cc1ccc(C(=O)Nc2ccc(CN3CCN(C)CC3)c(C(F)(F)F)c2)cc1C#Cc1cnc2cccnn12, the Potency is reported as 34.1 µM (active). O=c1c2ccccc2nc2n1CCc1c-2[nH]c2ccccc12 was tested, and the Potency was 30.4 µM (active). With N#CCNC(=O)c1ccc(-c2ccnc(Nc3ccc(N4CCOCC4)cc3)n2)cc1 the Potency was “inactive”. For Cc1cc(C(=O)N2CCN(c3cccc(Cl)c3)CC2)n(-c2ccccc2)n1, the Potency was “inactive”. With CC1COC2(CCN(c3nc(=O)c4cc(C(F)(F)F)cc([N+](=O)[O-])c4s3)CC2)O1 (stereo not given) the Potency was “inactive”. In the case of Nc1cc(C(F)(F)F)c(-c2cc(N3CCOCC3)nc(N3CCOCC3)n2)cn1, the Potency is reported as “inactive”. With CN1CCC(CNc2ccc3ncc(-c4cccc(OC(F)(F)F)c4)n3n2)CC1 the Potency was 24.1 µM (active). With O=C(O)[C@H](Cc1c[nH]c2ccccc12)N1C(=O)c2ccccc2C1=O the Potency was “inactive”. For CC(C)CC(=O)Nc1n[nH]c2c1CN(C(=O)C1CCN(C)CC1)C2(C)C, the Potency was “inactive”. With Nc1ccn([C@@H]2O[C@H](CO)[C@H](O)C2(F)F)c(=O)n1 the Potency was “inactive”. In the case of COc1ccc2c(c1)CC[C@@H](CN(C)CC(=O)O)[C@H]2c1ccccc1, the Potency is reported as “inactive”. COc1cc2ncnc(Nc3ccc(F)c(Cl)c3)c2cc1NC(=O)C=CCN1CCCCC1 was tested, and the Potency was “inactive”. O=C(O)c1ccc2c(c1)nc(Nc1cccc(Cl)c1)c1ccncc12 was tested, and the Potency was “inactive”. For Cc1cn2cc(C(=O)N(C)CCO)cc(N[C@@H]3CCOc4cccc(C)c43)c2n1, the Potency was “inactive”. With N#Cc1c(O)c2c(-c3ccc(-c4ccccc4O)cc3)csc2[nH]c1=O the Potency was 8.57 µM (active). C[C@@H]1COC(Nc2ccc3ncnc(Nc4ccc(OCc5nccs5)c(Cl)c4)c3c2)=N1 was tested, and the Potency was “inactive”. With Cc1nc(N)ncc1-c1nc(N2CCOCC2)c2sc(C(C)(C)O)cc2n1 the Potency was “inactive”. With Cc1cc(Nc2cc(N3CCN(C)CC3)nc(Sc3ccc(NC(=O)C4CC4)cc3)n2)n[nH]1 the Potency was “inactive”. CC1(C)CC(=O)c2c(C(F)(F)F)nn(-c3ccc(C(N)=O)c(NC4CCC(OC(=O)CN)CC4)c3)c2C1 (stereo not given) was tested, and the Potency was “inactive”. For CCN(CC)CCCCNc1ncc2cc(-c3cc(OC)cc(OC)c3)c(NC(=O)NC(C)(C)C)nc2n1, the Potency was 21.5 µM (active). With CN[C@H]1CCc2cc(OC)c(OC)c(OC)c2-c2ccc(OC)c(=O)cc21 the Potency was “inactive”. Nc1ncnc2c1c(-c1cccc(OCc3ccccc3)c1)cn2C1CC(CN2CCCC2)C1 (stereo not given) was tested, and the Potency was “inactive”. With COc1cc(C)c(Sc2cnc(NC(=O)c3ccc(CNC(C)C(C)C)cc3)s2)cc1C(=O)N1CCN(C(C)=O)CC1 (stereo not given) the Potency was “inactive”. For COc1ccc(OC)c(-c2nnc3ccc(-c4ccc(OC)c(O[C@@H]5CCOC5)c4)nn23)c1, the Potency was “inactive”. In the case of CC(C)c1ccccc1Cc1cc(C(=O)Nc2ccc(S(=O)(=O)c3ccccc3C(C)(C)C)cc2)c(O)c(O)c1O, the Potency is reported as 17.1 µM (active). In the case of Cn1cncc1[C@@](N)(c1ccc(Cl)cc1)c1ccc2c(c1)c(-c1cccc(Cl)c1)cc(=O)n2C, the Potency is reported as “inactive”.

From PubChem BioAssay (NCATS)
Note: nearly all actives have a fitted effect of over 70% in size.
Potency is the fitted concentration of half-maximal effect.
